# From the supplement of paper PMC9262897, “Low-cost anti-mycobacterial drug discovery using engineered E. coli” (Nature Communications, 2022)
# Structures can show the parent of a compound that is named as a salt. ± gives the standard deviation of the averaged measurements.
# What was measured:
# Test in all cases: growth (OD600 after 10 h); higher = more growth (less inhibition)
# [1] = tested on: E. coli TESEC Alr+ wild-type control; conditions: compound 0.1 mM; raw OD600 reference: median of DMSO wells 0.241, cell-free background 0.041
# Experimental: (§1)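 TESEC Mtb Alr E. coli, or the Alr+ wild-type control, in 384-well plates with Prestwick library compounds at 0.1 mM and 1% DMSO, across arabinose induction levels of 1E3 to 1E7 nM. Growth is read as OD600 after 10 h at 37 °C in triplicate biological replicates.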
# E. coli TESEC Mtb Alr [2] = conditions: compound 0.1 mM
# Experimental: as §1
# E. coli TESEC Mtb Asd = conditions: compound 0.1 mM
# Experimental: (§2)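 TESEC E. coli strains in which the native enzyme is deleted and replaced by arabinose-inducible Mtb Asd, DapB, CysH or TrpD, each grown in its selective medium. Strains were screened against the Prestwick library at 0.1 mM and 1% DMSO in 384-well format at low and high arabinose induction. Growth is read as OD600 after 10 h in triplicate.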
# E. coli TESEC Mtb DapB = conditions: compound 0.1 mM
# Experimental: as §2
# [3] = tested on: E. coli TESEC Alr+ wild-type control; conditions: compound 0.1 mM; raw OD600 reference: median of DMSO wells 0.49, cell-free background 0.052
# Experimental: (§3)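 TESEC Mtb Alr E. coli (ΔaraC ΔtolC ΔentC Δalr ΔdadX, arabinose-inducible Mtb Alr) or the Alr+ wild-type control strain, grown in defined M9-fructose medium without D-alanine in 96-well plates with Prestwick library compounds at 0.1 mM and 1% DMSO. Low Alr induction is 0.1 µM arabinose and high induction is 10 mM arabinose.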
# E. coli TESEC Mtb Alr [4] = conditions: compound 0.1 mM; remark: listed apart in the source
# Experimental: as §3
# [5] = arabinose 1000 nM, raw OD600 reference: median of DMSO wells 0.294, cell-free background 0.041
# [6] = arabinose 10000 nM, raw OD600 reference: median of DMSO wells 0.264, cell-free background 0.041
# [7] = arabinose 100000 nM, raw OD600 reference: median of DMSO wells 0.201, cell-free background 0.041
# [8] = arabinose 1000000 nM, raw OD600 reference: median of DMSO wells 0.193, cell-free background 0.041
# [9] = arabinose 10000000 nM, raw OD600 reference: median of DMSO wells 0.146, cell-free background 0.041
# [10] = arabinose induction (level): High, raw OD600 reference: median of DMSO wells 0.331, cell-free background 0.041
# [11] = arabinose induction (level): Low, raw OD600 reference: median of DMSO wells 0.417, cell-free background 0.041
# [12] = arabinose induction (level): High, raw OD600 reference: median of DMSO wells […], cell-free background 0.041
# [13] = arabinose induction (level): Low, raw OD600 reference: median of DMSO wells 0.227, cell-free background 0.041
# [14] = arabinose 100 nM, raw OD600 reference: median of DMSO wells 0.413, cell-free background 0.052
# [15] = arabinose 10000000 nM, raw OD600 reference: median of DMSO wells […], cell-free background 0.052
SMILES,growth [1],growth (E. coli TESEC Mtb Alr [2]; [5]),growth (E. coli TESEC Mtb Alr [2]; [6]),growth (E. coli TESEC Mtb Alr [2]; [7]),growth (E. coli TESEC Mtb Alr [2]; [8]),growth (E. coli TESEC Mtb Alr [2]; [9]),growth (E. coli TESEC Mtb Asd; [10]),growth (E. coli TESEC Mtb Asd; [11]),growth (E. coli TESEC Mtb DapB; [12]),growth (E. coli TESEC Mtb DapB; [13]),growth [3],growth (E. coli TESEC Mtb Alr [4]; [14]),growth (E. coli TESEC Mtb Alr [4]; [15])
CC[C@H](C)C(=O)O[C@H]1C[C@@H](C)C=C2C=C[C@H](C)[C@H](CC[C@@H]3C[C@@H](O)CC(=O)O3)[C@H]21 [Lovastatin],0.256 ± 0.0052,0.307 ± 0.01,0.0518 ± 0.002,0.21 ± 0.017,0.0567 ± 0.013,0.139 ± 0.0042,0.276 ± 0.026,0.35 ± 0.065,0.163 ± 0.018,0.192 ± 0.023,0.473 ± 0.043,0.43 ± 0.018,0.148 ± 0.042
C=C1C(=O)O[C@H]2[C@H]1CC/C(C)=C/CC[C@@]1(C)O[C@@H]21 [Parthenolide],0.157 ± 0.0041,0.303 ± 0.0032,0.27 ± 0.0042,0.232 ± 0.014,0.185 ± 0.0044,0.157 ± 0.0078,0.155 ± 0.0046,0.269 ± 0.036,0.2 ± 0.0037,0.224 ± 0.022,0.488 ± 0.038,0.404 ± 0.013,0.316 ± 0.02
CCn1cc(C(=O)O)c(=O)c2cnc(N3CCCC3)nc21 [Piromidic acid],0.228 ± 0.0041,0.314 ± 0.026,0.267 ± 0.0056,0.161 ± 0.019,0.182 ± 0.0092,0.145 ± 0.0049,0.288 ± 0.037,0.432 ± 0.015,0.208 ± 0.016,0.239 ± 0.025,0.144 ± 0.003,0.12 ± 0.021,0.105 ± 0.015
CCCCC(=O)N(Cc1ccc(-c2ccccc2-c2nnn[nH]2)cc1)[C@H](C(=O)O)C(C)C [Valsartan],0.249 ± 0.013,0.307 ± 0.0036,0.27 ± 0.0035,0.213 ± 0.02,0.193 ± 0.014,0.151 ± 0.0071,0.291 ± 0.042,0.396 ± 0.047,0.211 ± 0.011,0.257 ± 0.03,0.557 ± 0.049,0.422 ± 0.016,0.339 ± 0.012
CC[C@]12CCCN3CCc4c(n(c5ccccc45)[C@@](O)(C(=O)OC)C1)[C@@H]32 [Vincamine],0.235 ± 0.0064,0.276 ± 0.0046,0.258 ± 0.0043,0.193 ± 0.023,0.173 ± 0.0043,0.138 ± 0.0023,0.375 ± 0.011,0.456 ± 0.006,0.191 ± 0.015,0.266 ± 0.071,0.503 ± 0.059,0.422 ± 0.011,0.322 ± 0.011
CN(C)CCC=C1c2ccccc2C=Cc2ccccc21 [Cyclobenzaprine hydrochloride],0.1703 ± 0.0014,0.204 ± 0.016,0.247 ± 0.011,0.172 ± 0.011,0.0898 ± 0.0029,0.125 ± 0.0031,0.161 ± 0.0091,0.262 ± 0.022,0.175 ± 0.011,0.203 ± 0.027,0.5608 ± 0.002,0.401 ± 0.0064,0.231 ± 0.018
CC[C@H]1OC(=O)[C@H](C)[C@@H](O[C@H]2C[C@@](C)(OC)[C@@H](O)[C@H](C)O2)[C@H](C)[C@@H](O[C@@H]2O[C@H](C)C[C@H](N(C)C)[C@H]2O)[C@](C)(OC)C[C@@H](C)C(=O)[C@H](C)[C@@H](O)[C@]1(C)O [Clarithromycin],0.0414 ± 0.00036,0.0421 ± 0.00026,0.04 ± 0.00071,0.0426 ± 0.00059,0.041 ± 0.0018,0.0437 ± 0.0036,0.0608 ± 0.013,0.0537 ± 0.0096,0.061 ± 0.0028,0.0632 ± 0.0078,0.055 ± 0.00044,0.0576 ± 0.0015,0.0524 ± 0.00061
CCCCN(CCCC)CCCOC(=O)c1ccc(N)cc1 [Butacaine],0.2003 ± 0.0014,0.284 ± 0.019,0.275 ± 0.01,0.181 ± 0.013,0.189 ± 0.0068,0.14 ± 0.0032,0.275 ± 0.029,0.445 ± 0.06,0.182 ± 0.0067,0.208 ± 0.016,0.474 ± 0.038,0.408 ± 0.013,0.337 ± 0.019
